Assay outcomes deposited in PubChem by The Scripps Research Institute Molecular Screening Center.
Only a selection was taken, and hits are over-represented in it overall.
TTR transcr act – TTR transcription activation, primary screen | SH-SY5Y TTR promoter Gaussia luciferase, luminescence; 100% = recombinant luciferase protein wells | activation, % at 16.7 µM | 92,000 compounds, 1.3% hits | AID 1117267;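 active = activation above the mean of all tested compounds plus 3 SD, cut at about 9.5% in these data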;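 also: cells exposed to compounds for one day before reading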
HuH7 TTR inh – counter-screen for TTR activators: TTR transcription inhibitors in HuH7 cells; HuH7 TTR promoter-Gaussia luciferase reporter, luminescence; 1,100 compounds, 4% hits; inhibition, % at 16.7 µM; AID 1117279; shares compounds with TTR transcr act;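 active = average inhibition above the solvent-only control wells' mean plus 3 SD, cut at about 15% in these data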;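 also: inhibitors lower well luminescence so higher value means more inhibition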
TTR up confirm – confirmation of human transthyretin transcription activators. shares compounds with TTR transcr act. SHSY5Y TTR promoter Gaussia luciferase, luminescence; 100% = purified Lucia enzyme wells, no cells. activation, % at 16.7 µM. 1,100 tested, under 10 active. AID 1117280;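 active = mean activation above a set limit taken from the earlier primary screen, cut at about 11% in these data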
Hits are given with their value; – = inactive.

SMILES	TTR transcr act	others
Cc1c(C(=O)Nc2ccc(-c3nnc4n3CCCCC4)cc2)oc2c1ccc1ccccc12	–
CCN(CC)CCNC(=O)Cc1nn(Cc2ccccc2)c(=O)c2ccccc12	–
COc1cc2c(cc1OC)C(c1cccnc1)CC(=O)N2 (stereo not drawn)	–
FC(F)(F)c1ccccc1Cn1ccc2ccc(-c3ccc4ccn(Cc5ccccc5C(F)(F)F)c4c3)cc21	18	HuH7 TTR inh=–;TTR up confirm=–
CCOC(=O)C1(Cc2ccc(OC)cc2)CCN(C(=O)c2cncs2)CC1	9.7	HuH7 TTR inh=–;TTR up confirm=–
CCCCn1c(SCC(=O)Nc2cc(C)on2)nc2cc(S(N)(=O)=O)ccc21	–
COCCN(CCOC)C(=O)C12CCC(C)(C(=O)C1)C2(C)C (stereo not drawn)	–
O=C1CCN(Cc2ccccc2)C=C1c1ccc2ccccc2c1	10	HuH7 TTR inh=–;TTR up confirm=–
Cc1cc(C)c(/C([O-])=C(/C(=S)Nc2ccc(SC(F)F)cc2)[n+]2ccccc2)cc1C	–
O=C(C1CC1)N1CCN=C1SCc1cccc(F)c1	–
Cc1cccc(C(=O)NCCc2n[nH]c(=S)n2C)c1	–
CCCCCCCCN1C(=O)[C@@H](CC(=O)NCCCC)C[C@@]2(C(=O)OC)C1=C[C@H](COCc1ccccc1)O[C@@H]2C	–
CCCCC1(c2ccc(F)cc2)NC(=O)N(CC(=O)N2CCN(C(=O)c3ccco3)CC2)C1=O (stereo not drawn)	–
Cc1c(N(C)C(=O)c2ccc3c(c2)OCO3)c(=O)n(-c2ccccc2)n1C	–
CCn1c(SCC(=O)Nc2nc(-c3ccccc3)cs2)nnc1-c1ccccc1O	–
O=C(CSc1cccs1)NCCc1ccccc1	–
O=C(Nc1ccc(N2CCN(C(=O)c3ccc(Cl)cc3)CC2)cc1)c1ccc2c(c1)OCCO2	–
CC(C)CC(COCc1ccc(C(F)(F)F)cc1)N1CCN(C(=O)c2ccc(C(F)(F)F)cc2)CCC1=O (stereo not drawn)	–
CC(=Nc1ccccc1)C1=C(O)COC1=O	18	HuH7 TTR inh=–;TTR up confirm=–
CC(C)Cn1c(N)c(C(=O)COC(=O)c2ccc(F)cc2)c(=O)n(C)c1=O	–
CN1C(=O)c2cc(NC(=O)C3CCOCC3)ccc2OC[C@@H]2O[C@@H](CC(=O)NCc3ccccc3F)CC[C@@H]21	–
Nc1ccc(CCc2ccccn2)cc1	–
CN(CC(=O)NCc1ccccc1)S(=O)(=O)c1ccc2c(c1)CCC(=O)N2	–
CCOC(=O)C1=C(C)NC(C)=C(C(=O)OCC)C1c1ccco1	–
O=C(CSc1nnc(-c2ccccc2)o1)NCC1CCCCC1	12	HuH7 TTR inh=–;TTR up confirm=–
SMILES	TTR transcr act	others
COc1ccc(CNC(=S)N/N=C/c2ccncc2)cc1	–
Cn1nccc1C(=O)N/N=C/c1cccnc1	–
Cc1c(C2(O)CCCCC2)[nH]c2cc(C(F)(F)F)ccc12	–
CC(C)NC(=O)CCCc1c[nH]c2ccccc12	–
CCN(CC(=O)NC(C)C)Cc1nc2sc3c(c2c(=O)[nH]1)CCC3	13	HuH7 TTR inh=–;TTR up confirm=–
CC(C)C[C@@H](CSc1ccccc1)N1CCN(CCc2ccccc2)CCC1=O	–
c1ccc(-c2c[n+]3c(n2-c2ccccc2)CCC3)cc1	–
Cc1nc(-c2ccccc2)nn1-c1ccc([N+](=O)[O-])cc1	–
COc1cccc(-c2ccc(CN3C(C)C(=O)N(Cc4cn(Cc5ccco5)nn4)CCS3(=O)=O)cc2)c1OC (stereo not drawn)	–
CC(C)(C)OC(=O)[C@H](Cc1ccccc1)NC(=O)c1[nH]cnc1C(=O)Nc1ccc(Cl)cc1	–
Cc1cc(C)n(CCOc2ccc(Br)cc2)n1	10	HuH7 TTR inh=–;TTR up confirm=–
CCOC(=O)C(=CNNc1c(C)csc1C(=O)OC)C(=O)OCC	–
COc1cccc(CNc2ccc(F)c(Cl)c2)c1O	13	HuH7 TTR inh=–;TTR up confirm=–
COC(=O)[C@@]12CCCN1[C@H](c1ccc(SC3CCCCC3)cc1)[C@H]1C(=O)N(C)C(=O)[C@H]12	–
C[C@H]1CN([C@@H](C)CO)S(=O)(=O)c2ccc(Br)cc2O[C@H]1CN(C)Cc1ccccc1	–
O=C(OCC(=O)N1CCN(c2ccccc2)CC1)c1ccc(O)cc1O	15.5	HuH7 TTR inh=–;TTR up confirm=–
COc1cccc(CSc2nc3ccccc3[nH]2)c1	–
COc1ccc(C2CC(=O)C3=C(C2)NC(C)=C(C#N)C3c2ccc(N(C)C)cc2)cc1 (stereo not drawn)	–
Cn1c(CSc2nc3ccccc3s2)n[nH]c1=S	–
O=C(NC1CCCC1)c1ccc(CS(=O)Cc2ccccc2Cl)o1 (stereo not drawn)	–
CCCn1nnc(NC(=O)COc2ccc(C3CCCCC3)cc2)n1	–
CSCC[C@H](NC(=O)C1CCN(S(=O)(=O)c2ccccc2)CC1)C(=O)NC1CC1	–
CCOC(=O)Cn1nc(-c2ccccc2)ccc1=O	–
Cc1cc(C(F)F)n2nc(C(=O)O)nc2n1	–
COC(=O)[C@@]12CCCCC=C1N(CCc1ccc(Cl)cc1)C(=O)[C@H]2CC(=O)NCc1cccc2ccccc12	–
CCC(c1nnnn1Cc1cccs1)N1CCN(C2CCCC2)CC1 (stereo not drawn)	–
